6 substances from ChEMBL document CHEMBL1201862, “PubChem BioAssay data set” (2004) can be followed below.

Hit rate of the full screen: of about 44,000 sequences, about 2,900 (6.6%) were called active. Cut-off read from the data, not from the text of the source: active = GI50 up to about 1.1 µM and inactive = higher. Only a sample is shown. Entries with a potency or affinity are not part of this list.

For the assay, the system named is MDA-MB-231.
For orientation: GI50 means the concentration that inhibits growth by half. High values mean less potent growth inhibition, low ones more potent growth inhibition. As to “[Bis(aminomethyl)tetramethylenesilane]tetrachloropaltinum(IV), CHEMBL2146189”, the GI50 stood at 21 µM.

The substance “[Bis(aminomethyl)pentamethylenesilane]tetrachloropaltinum(IV), CHEMBL2146204” showed a GI50 of 19.6 µM.

CISPLATIN, CHEMBL11359 displayed a GI50 of 22.4 µM.

Take “[Bis(aminomethyl)tetramethylenesilane]dichloropaltinum(II), CHEMBL2146205”: growth was halved (GI50) at 48.6 µM.

“[Bis(aminomethyl)pentamethylenesilane]dichloropaltinum(II), CHEMBL2146202” yielded a GI50 of 2.01 µM.

“[Bis(aminomethyl)dimethylsilane]tetrachloroplatinum(IV), CHEMBL2146190”: the GI50 worked out at 60.1 µM.
